Hits are enriched below; roughly 4.7% of the tested compounds scored in any of these assays.
tim23-1 inh = tim23-1 yeast growth inhibition; S. cerevisiae tim23-1 growth, BacTiter-Glo luminescence, 24 h; AID 463212; actives 1.3% (n = 330,000); inhibition, % at 20 µM;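 active = growth inhibition of the mutant yeast at or above 50%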;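 also: temperature-sensitive mutant grown at 25 °C; plate controls were DMSO-treated mutant yeast for no effect and medium wells lacking yeast for full effect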
tim10-1 inh = inhibits growth of tim10-1 mutant yeast; S. cerevisiae tim10-1 ts strain growth, BacTiter-Glo, 24 h; inhibition, % at 20 µM; actives 2.2% (n = 330,000); AID 463190;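 active = inhibition of at least 40%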;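 also: mutant grown at 25 °C; 0% = DMSO wells with yeast and 100% = wells holding no yeast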
SKKanGAS inh = inhibitors of SKKanGAS S. pyogenes growth in kanamycin (SK-promoter or general growth effect). BacTiter-Glo, 6 h. inhibition, % at 7.5 µM. actives 1.3% (n = 300,000);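 active = mean replicate score, as percent of positive control median, at least 50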;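 also: strain carries kanamycin resistance gene driven by streptokinase promoter and grows in 40 µg/ml kanamycin; loss of luminescence reflects streptokinase promoter inhibition or plain growth inhibition; 0% = median of DMSO wells and 100% = positive control at its reference dose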
PfHsp90 set2 = inhibits growth of yeast expressing Plasmodium falciparum Hsp90 | S. cerevisiae expressing PfHsp90, BacTiter-Glo ATP, 48 h; yeast lacking PDR1 and PDR3 efflux regulators | inhibition, % at 9.4 µM | actives 0.32% (n = 310,000);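 active = every replicate shows inhibition above about 80%, whatever the replicate mean, limit read from the data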;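 also: 0% = DMSO neutral controls and 100% = 20 µM radicicol positive controls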
TIM10 inh = growth inhibitors of TIM10 yeast strain | inhibition, % at 10 µM | actives 1.4% (n = 330,000) | S. cerevisiae TIM10 strain growth, BacTiter-Glo luminescence, 24 h;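 active = inhibition of 40% or more at the single tested concentration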;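 also: wild-type TIM10 isogenic control strain grown at permissive 25 °C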
ATG4B inhibitor = blocks human ATG4B protease cleavage of LC3 substrate. ATG4B cleavage of LC3-PLA2, NBD-HPC fluorescence, 1 h. AID 504462. Q9Y4P1. actives 0.51% (n = 340,000). inhibition, % at 8.33 µM; in the data active = inhibition above about 40%
Target sequence (Q9Y4P1 whole entry, looked up): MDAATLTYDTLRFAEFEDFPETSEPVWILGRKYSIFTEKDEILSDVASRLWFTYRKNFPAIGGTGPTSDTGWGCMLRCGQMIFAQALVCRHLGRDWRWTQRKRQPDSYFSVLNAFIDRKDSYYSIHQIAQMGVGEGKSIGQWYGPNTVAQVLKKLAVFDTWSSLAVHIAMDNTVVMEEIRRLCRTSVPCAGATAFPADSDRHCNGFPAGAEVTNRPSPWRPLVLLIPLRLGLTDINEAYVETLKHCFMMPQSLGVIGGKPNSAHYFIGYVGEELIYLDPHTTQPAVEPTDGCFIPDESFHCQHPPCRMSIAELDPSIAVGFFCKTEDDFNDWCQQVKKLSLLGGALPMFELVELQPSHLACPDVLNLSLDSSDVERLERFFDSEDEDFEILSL
ATG4B confirm = ATG4B (human) inhibition, single-dose confirmed; shares compounds with ATG4B inhibitor; actives 92% (n = 320); ATG4B protease fluorescent substrate cleavage assay; inhibition, % at 8.33 µM; in the data active = inhibition above about 39%
PLA2 ctr = counter-screen for ATG4B inhibitors: human phospholipase A2. actives 66% (n = 1,600). inhibition, % at 8.33 µM. purified PLA2, NBD-C6-HPC fluorescence, 45 min. shares compounds with ATG4B inhibitor. AID 588402; in the data active = inhibition above about 50%
Target sequence (P04054 whole entry, looked up): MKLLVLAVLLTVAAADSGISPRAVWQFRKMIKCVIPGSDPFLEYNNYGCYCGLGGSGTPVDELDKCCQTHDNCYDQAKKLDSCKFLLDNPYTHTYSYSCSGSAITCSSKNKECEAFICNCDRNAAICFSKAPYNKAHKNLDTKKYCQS
* = called active by the depositor; i = inactive; nt = not tested or not shown.

SMILES	tim23-1 inh	tim10-1 inh	SKKanGAS inh	PfHsp90 set2	TIM10 inh	ATG4B inhibitor	PLA2 ctr	others
CN(Cc1cccs1)C(=O)CCc1ccc(S(=O)(=O)N2CCOCC2)cc1	11	18	3	8	16	3	nt
Cc1ccccc1CC(=O)N1CCN(C(=O)C2CCCO2)CC1 (stereo unspecified)	8	6	-3	21	-2	-2	nt
CCN(CC)CCNC(=O)c1c(C)n(-c2ccccc2)c2cc(Br)c(OC)cc12	15	29	-1	4	3	3	nt
CC(C)c1ccc(N(C(=O)c2ccc3c(c2)OCO3)C2C=CS(=O)(=O)C2)cc1 (stereo unspecified)	24	20	4	14	-2	-7	nt
CCOC(=O)C1CCCN(C(=O)c2ccc(CS(=O)(=O)c3ccc(C)cc3)o2)C1 (stereo unspecified)	6	13	-3	27	6	-4	nt
Cc1cccc(NC(=O)COC(=O)c2ccccc2-c2nc3ccccc3s2)c1C	26	30	5	5	28	48*	51*
COc1ccccc1N1CCN(C(=O)c2cccc(Oc3ccccc3)c2)CC1	27	-5	1	6	18	2	nt
CCN(CC)CCN(Cc1cc2cc3c(cc2[nH]c1=O)OCO3)C(=S)NCc1ccco1	25	3	0	7	-9	9	nt
CC(C(=O)Nc1ccc(C(=O)O)c(O)c1)N1C(=O)/C(=C\c2ccco2)SC1=S (stereo unspecified)	4	12	14	-5	-5	48*	12	ATG4B confirm=62*
N#Cc1c(-c2ccccc2)cc(-c2ccccc2)nc1SCCC(=O)O	33	14	33	-7	14	51*	68*
COc1ccc(-c2ccc3c(c2)S(=O)(=O)c2cccc(C(=O)NCc4cccc(OC(F)(F)F)c4)c2C3=O)cc1OC	9	2	nt	-3	1	70*	70*
O=C(CSCc1c(Cl)cccc1Cl)Nc1ccccc1-c1ccccc1	nt	nt	9	-5	nt	74*	80*
CCCCCn1c(=O)[nH]c2cc(C(=O)N3CCN(c4ccccc4F)CC3)ccc2c1=O	16	19	-18	-41	2	3	nt
O=C(O)CC/C(=C\c1ccc(N2CCCC2)c([N+](=O)[O-])c1)c1nc2ccccc2s1	32	-4	48	-53	8	83*	83*
COc1ccc2nc(N3CCCCC3)c(/C=C3\SC(=S)NC3=O)cc2c1	28	22	86*	13	22	77*	32	ATG4B confirm=21
O=C1N[C@@H](c2ccccc2)COC(=O)[C@@H](Cc2ccc(F)cc2)C/C=C\C[C@@H]1CC(=O)N(CCO)Cc1ccccc1	1	1	nt	19	5	50*	54*
CC#CC(=O)N1CCC(CCc2ccccc2)(C(=O)OCC)CC1	30	24	-2	18	8	49*	-2
O=C(O)c1ccc(NS(=O)(=O)c2ccc3c(c2)C(=O)c2ccccc2C3=O)cc1	16	8	0	-10	-5	17	nt
c1ccc(CSc2nnc3c(n2)OC(c2ccco2)Nc2ccccc2-3)cc1 (stereo unspecified)	-12	13	19	0	5	42*	8	ATG4B confirm=96*
CC1=CC(C)(C)N(C(=O)CCl)c2cc(C)ccc21	9	8	nt	-5	9	-4	nt
Cc1cccc(-n2c(SCc3ccc(C#N)cc3)nnc2-c2c[nH]c3ccccc23)c1	6	2	25	26	11	51*	59*
COC(=O)c1cccc(NC(=S)NCc2ccc(F)cc2)c1	-7	36	2	14	25	42*	50*
CC(C)OC(=O)[C@H]1[C@H](c2ccc(Cl)cc2)[C@@](C#N)(C(N)=O)[C@@H]2C=CC(C(N)=O)=CN21	nt	nt	-7	24	nt	64*	74*
CC(NC(=O)COC(=O)c1ccc([N+](=O)[O-])s1)c1ccccc1 (stereo unspecified)	10	18	4	4	20	-19	nt
NC(=O)c1ccc(NCC2COc3ccccc3O2)c([N+](=O)[O-])c1 (stereo unspecified)	-5	1	-1	21	7	82*	79*
SMILES	tim23-1 inh	tim10-1 inh	SKKanGAS inh	PfHsp90 set2	TIM10 inh	ATG4B inhibitor	PLA2 ctr	others
CC[n+]1c(/C=C/N(C)c2ccccc2)oc2ccc(Cl)cc21	22	14	-5	1	6	6	nt
S=c1[nH]nc(CSc2nc3ccccc3s2)n1Cc1ccccc1	3	25	19	0	18	6	nt
Cc1ccc2[nH]c(=O)c(CN(Cc3cccs3)Cc3nnnn3Cc3ccccc3)cc2c1	32	6	14	-13	22	52*	65*
CC(Sc1ccc(Cl)cc1)C(=O)Nc1ccccc1-c1ccccc1 (stereo unspecified)	nt	nt	2	-7	nt	50*	34	ATG4B confirm=71*
Cc1ccccc1/C=N/Nc1ccnc2cc(Cl)ccc12	nt	nt	-28	-13	nt	48*	39	ATG4B confirm=65*
Cc1cccc(NC(=S)NCCC(C)C)c1	19	-21	-5	-14	-24	9	nt
C=CCNC(=S)N/N=C(\C)c1cccnc1	5	22	4	nt	-17	-3	nt
O=[N+]([O-])c1ccc(CSc2ccc(-c3ccccn3)nn2)cc1	-1	-7	16	8	-14	35	nt
Cc1c(C(=O)Nc2ccc(S(=O)(=O)Nc3ncccn3)cc2)oc2ccc(Cl)cc12	9	15	24	-15	1	0	nt
CCSc1nnc(NC(=O)c2cccc3ccccc23)s1	14	-2	0	-42	4	-5	nt
COc1ccc(-c2cc(C(=O)N3CCOCC3)no2)cc1OC	11	6	-2	2	0	0	nt
CN(CCc1ccccn1)C(=O)CCC1CCCN(C(=O)CN2CCCCCC2)C1 (stereo unspecified)	8	5	10	-3	-12	-6	nt
CN(Cc1cccc(-n2cccn2)c1)C(=O)CCc1nnc(C2CCCCC2)o1	8	10	-2	6	3	9	nt
N#C/C(=C\c1coc2ccc(O)cc2c1=O)C(=O)Nc1nc2ccccc2s1	31	3	37	-12	33	54*	38

Bioassay records as filed in PubChem.
